# According to PubChem BioAssay AID2283105 (EPA ToxCast):
# Activity calls are given as the source filed them. The calls were made as follows: active = hit-call score of the fitted dose curve at least 0.9, where 1 is the maximum; inactive = score below 0.9.
# Target: human CYP2E1, CYP2E1 (gene 1571) (UniProt P05181)
# Experiment: NVS_ADME_hCYP2E1: NovaScreen (NVS) CYP450-related Enzyme Activity (ADME) Assay for human CYP2E1
# Protocol: NVS_ADME_hCYP2E1 is a biochemical, single-readout assay that uses extracted gene-proteins in a cell-free assay. Measurements were taken 0.5 hour after chemical dosing in a 96-well plate.NVS_ADME_hCYP2E1 is one of one assay component(s) measured or calculated from the NVS_ADME_hCYP2E1 assay. It is designed to make measurements of enzyme activity, a form of enzyme reporter, as detected with fluorescence intensity signals by Fluorescence technology.Data from the assay component NVS_ADME_hCYP2E1 was analyzed into 1 assay endpoint. This assay endpoint, NVS_ADME_hCYP2E1, was analyzed in the positive analysis fitting direction relative to Acetonitrile as the negative control and baseline of activity. Using a type of enzyme reporter, loss-of-signal activity can be used to understand changes in the enzymatic activity as they relate to the gene CYP2E1. Furthermore, this assay endpoint can be referred to as a primary readout, because this assay has produced multiple assay endpoints where this one serves a enzymatic activity function. To generalize the intended target to other relatable targets, this assay endpoint is annotated to the cyp intended target family, where the subfamily is xenobiotic metabolism.
# Binding assays used specific radioligands (tritiated, iodinated) with non-radioactive competitive displacement ligands in agonist or antagonist protocols (as indicated) and various reference compounds and inhibitors to titrate specific binding to receptors and transporters. Most enzyme assays (CYPs, kinases, phosphatases, proteases, HDACs) used recombinant protein and specific substrates (fluorescence mostly, some colorimetric and radioactive) and inhibitors, followed by a biochemical separation of substrate and product. All assays for the biochemical HTS were initially run in duplicate at a single concentration (10 uM for CYP450 assays and 25 uM for all others). Assay-chemical combinations meeting a pre-defined threshold (e.g., 30% inhibition and other criteria defined below) were then run in singleton concentration-response format with maximum concentration of 20 uM for CYPs and 50 uM for all others. Each assay was run with positive and negative controls, and concurrent controls on every plate. The follow-up (secondary) screen tested active chemical-pairs in concentration series, as well as a few additional assays not tested in the primary screen, some selected negative inactives, and several cases re-run in the concentration series for confirmatory purposes.
# Chain of human CYP2E1, CYP2E1 (gene 1571) (P05181 whole entry, looked up): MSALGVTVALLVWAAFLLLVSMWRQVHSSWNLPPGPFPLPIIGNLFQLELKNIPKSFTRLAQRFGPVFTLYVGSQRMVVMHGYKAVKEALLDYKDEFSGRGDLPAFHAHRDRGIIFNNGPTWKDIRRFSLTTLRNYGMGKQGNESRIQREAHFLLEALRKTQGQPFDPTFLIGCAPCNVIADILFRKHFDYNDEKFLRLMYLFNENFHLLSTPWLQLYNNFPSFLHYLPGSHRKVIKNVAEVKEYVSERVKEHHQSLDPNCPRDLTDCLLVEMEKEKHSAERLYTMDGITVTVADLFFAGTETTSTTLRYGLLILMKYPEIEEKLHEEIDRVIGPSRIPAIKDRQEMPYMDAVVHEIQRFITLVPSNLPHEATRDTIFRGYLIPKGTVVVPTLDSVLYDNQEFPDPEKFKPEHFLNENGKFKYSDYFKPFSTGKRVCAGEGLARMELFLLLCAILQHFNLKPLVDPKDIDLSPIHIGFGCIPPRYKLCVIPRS
Compound,outcome,AC50
COP(=S)(OC)Oc1ccc([N+](=O)[O-])cc1,inactive,–
COP(=S)(OC)SCn1nnc2ccccc2c1=O,inactive,–
FC(F)C(F)(F)OCC(Cn1cncn1)c1ccc(Cl)cc1Cl (configuration not stated),inactive,–
CC(C)(C)C(O)C(Oc1ccc(Cl)cc1)n1cncn1 (configuration not stated),–,604 nM (active)
CC(C)NC(=O)N1CC(=O)N(c2cc(Cl)cc(Cl)c2)C1=O,inactive,–
CC[C@H](C)[C@H]1O[C@]2(C=C[C@@H]1C)C[C@@H]1C[C@@H](C/C=C(\C)[C@@H](O[C@H]3C[C@H](OC)[C@@H](O[C@H]4C[C@H](OC)[C@@H](NC)[C@H](C)O4)[C@H](C)O3)[C@@H](C)/C=C/C=C3\CO[C@@H]4[C@H](O)C(C)=C[C@@H](C(=O)O1)[C@]34O)O2,–,551 nM (active)
CCCN(CCOc1c(Cl)cc(Cl)cc1Cl)C(=O)n1ccnc1,–,486 nM (active)
N#Cc1c[nH]cc1-c1cccc2c1OC(F)(F)O2,inactive,–
CCC(=NOC/C=C/Cl)C1=C(O)CC(C2CCOCC2)CC1=O (configuration not stated),–,3500 nM (active)
COP(=S)(OC)Oc1ccc([N+](=O)[O-])c(C)c1,–,319 nM (active)
COc1nn(CSP(=S)(OC)OC)c(=O)s1,inactive,–
N#CSCSC#N,inactive,–
